The list is not random: actives were taken first. Their share in the collection is about 11%.
HCV inhibitor: inhibitors of hepatitis C virus infection. AID 651820. Huh7.5.1 HCVcc-Cre infection, luciferase reporter, 44 h. Potency, µM (series often up to 41.8 µM), hits mostly inhibitors. actives 3.4% (n = 340,000)
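Cells seeded at 1,000/well and cultured 4 h, then compounds added followed by HCVcc-Cre virus (~0.5 moi). After 44 h further culture, luciferase substrate was added, plates held 15 min at room temperature, and luminescence read for 15 sec.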
AmpC inh no detg: inhibitors of E. coli AmpC beta-lactamase without detergent; P00811; AmpC nitrocefin hydrolysis, absorbance 480 nm, 0.0001% Triton; Potency, µM (highest dose often 57.1 µM), actives largely listed as inhibitors; actives 0.52% (n = 330,000); also: nearly all actives have a fitted effect of over 20% in size
Target sequence (P00811 whole entry, looked up): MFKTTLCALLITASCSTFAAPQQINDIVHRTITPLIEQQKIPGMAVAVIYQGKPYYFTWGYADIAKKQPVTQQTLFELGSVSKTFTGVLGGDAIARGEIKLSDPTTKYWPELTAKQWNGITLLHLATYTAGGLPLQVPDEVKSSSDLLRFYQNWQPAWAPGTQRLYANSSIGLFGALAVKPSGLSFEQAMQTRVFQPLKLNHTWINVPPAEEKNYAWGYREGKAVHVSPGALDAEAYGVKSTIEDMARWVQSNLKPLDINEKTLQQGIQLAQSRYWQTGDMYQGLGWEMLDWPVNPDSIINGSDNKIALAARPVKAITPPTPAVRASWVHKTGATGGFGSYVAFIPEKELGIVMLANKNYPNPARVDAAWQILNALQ
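AmpC (5.3 nM in the dispensed reagent) in 20 mM phosphate pH 7.0 with 0.01% (detergent screen) or 0.0001% Triton X-100 was preincubated with compounds for 15 min at room temperature. Nitrocefin was then added from an 800 uM solution, and hydrolysis was followed at 480 nm.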
Pf growth 48h: P. falciparum growth inhibition at 48 hours (one generation); P. falciparum luciferase growth in erythrocytes, 48 h; Potency, µM (top dose mostly 28.7 µM), hits mostly inhibitors; actives 5.9% (n = 310,000)
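Growth was read as firefly luciferase luminescence after a 48 h, 37 C, 5% CO2 exposure of compounds to reporter-bearing P. falciparum cultures (0.1% parasitemia, 2% hematocrit final) in Albumax-supplemented RPMI 1640.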
AmpC inh detg: blocks E. coli AmpC beta-lactamase in detergent assay; actives 0.041% (n = 370,000); Potency, µM (doses to about 114 µM), most hits filed as inhibitors; P00811; AmpC hydrolysis of nitrocefin, absorbance 480 nm, 0.01% Triton; also: nearly all actives have a fitted effect of over 25% in size
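AmpC (5.3 nM in the dispensed reagent) in 20 mM phosphate pH 7.0 with 0.01% (detergent screen) or 0.0001% Triton X-100 was preincubated with compounds for 15 min at room temperature. Nitrocefin was then added from an 800 uM solution, and hydrolysis was followed at 480 nm.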
AMA1 RON2 block: inhibitors of Plasmodium falciparum AMA1-RON2 interaction; actives 0.2% (n = 360,000); Potency, µM (doses to about 58.2 µM), most hits filed as inhibitors; AlphaScreen AMA1-biotinylated RON2 peptide binding; also: nearly all actives have a fitted effect of over 45% in size
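AMA1 (3D7) with his tag at 25 nM final met compounds first, then biotinylated RON2 peptide at 25 nM; detection used donor plus acceptor beads, 10 µg/mL apiece, read by AlphaScreen after 30 min at room temperature.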
Pf growth 96h: P. falciparum growth inhibition at 96 hours; P. falciparum luciferase reporter growth, 96 h; Potency, µM (titrated, usually from 28.7 µM), hits mostly inhibitors; actives 6.9% (n = 320,000)
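P. falciparum expressing integrated firefly luciferase grown in erythrocytes (2% hematocrit, 0.05% parasitemia final) with compounds for 96 hours at 37 C, 5% CO2. Growth inhibition read as loss of luminescence after adding luciferase detection reagent.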
A number is an active result; ! = not confirmed by another sample. Calls follow the shape of the dose curve; as a rule, active = well fitted curve in the direction sought with a large enough effect; inconclusive = small, poorly fitted or top-dose-only effect, or another doubt; inactive = no such curve, though single readings can be large; an effect the other way counts as inactive or inconclusive.

Screening COc1ccc(NS(=O)(=O)c2cccc(-c3n[nH]c(=S)n3Cc3ccccc3)c2)cc1 returned HCV inhibitor inactive, AmpC inh no detg 13µM, Pf growth 48h inconclusive, AmpC inh detg inconclusive, AMA1 RON2 block inactive and Pf growth 96h inactive.
C#CC[N+]1(CC#Cc2ccc(C)cc2)CCCCC1 was read as HCV inhibitor inconclusive, AmpC inh no detg inactive, Pf growth 48h 1.7µM, AmpC inh detg inactive, AMA1 RON2 block inactive and Pf growth 96h inconclusive.
Screening O=C(Nc1ccccc1F)c1ccc(COc2ccc(Cl)cc2Cl)o1 returned HCV inhibitor inconclusive, AmpC inh no detg inactive, Pf growth 48h inactive, AmpC inh detg inactive, AMA1 RON2 block inactive and Pf growth 96h inactive.
Screening COCCn1nnnc1C(c1cccs1)N1CCN(c2cc(C)ccc2C)CC1 (centres undefined) returned HCV inhibitor inactive, AmpC inh no detg inactive, Pf growth 48h 13µM, AmpC inh detg inactive, AMA1 RON2 block inactive and Pf growth 96h inconclusive.
Screening CCN(CC)CCn1c(=N)n(CC(O)COc2ccccc2)c2ccccc21 (centres undefined) returned HCV inhibitor inconclusive, AmpC inh no detg inactive, Pf growth 48h 3.29µM, AmpC inh detg inactive, AMA1 RON2 block inactive and Pf growth 96h 2.33µM.
Screening O=C(NCc1cccnc1)/C(=C\c1ccc(-c2ccc(Cl)c(Cl)c2)o1)S(=O)(=O)c1ccccc1 returned HCV inhibitor 11.2µM, AmpC inh no detg inactive, Pf growth 48h inconclusive, AmpC inh detg inactive, AMA1 RON2 block inactive and Pf growth 96h inconclusive.
For CCOC(=O)C1CCCN(c2ccc(NC(=O)c3snc4c(=O)[nH]cnc34)cc2)C1 (centres undefined) the results were HCV inhibitor inactive, AmpC inh no detg inactive, Pf growth 48h inconclusive, AmpC inh detg inactive and AMA1 RON2 block inconclusive.
For Cc1ccc(C(=O)N(C)CC(=O)Nc2ccc(Cl)c(C(F)(F)F)c2)cc1S(=O)(=O)N1CCCCC1 the results were HCV inhibitor 7.9µM, AmpC inh no detg inactive, Pf growth 48h 9.3µM, AmpC inh detg inactive, AMA1 RON2 block inactive and Pf growth 96h inconclusive.
For O=C(c1ccco1)N(CCC(c1ccccc1)c1ccco1)Cc1ccc(F)cc1 (centres undefined) the results were HCV inhibitor inconclusive, AmpC inh no detg inactive, Pf growth 48h inconclusive, AmpC inh detg inactive, AMA1 RON2 block inactive and Pf growth 96h inconclusive.
For CN1CCN(C2=Nc3cc(F)ccc3Cc3ccccc32)CC1 the results were AmpC inh no detg inactive, Pf growth 48h inactive, AmpC inh detg inactive and Pf growth 96h inactive.
Screening COc1ccc(C(C(=O)NC2CCCCC2)N(C(=O)CCCC(=O)Nc2ccccn2)c2ccc3c(c2)OCCO3)cc1 (centres undefined) returned HCV inhibitor inactive, AmpC inh no detg inactive, Pf growth 48h inconclusive, AmpC inh detg inactive, AMA1 RON2 block inactive and Pf growth 96h 9.3µM.
COc1ccc(S(=O)(=O)N2CCc3ccccc32)cc1C(=O)NCC(c1ccco1)N1CCCC1 (centres undefined) was read as HCV inhibitor inactive, AmpC inh no detg inactive and AMA1 RON2 block inactive.
Screening COc1cc2nc(CN3CCN(S(=O)(=O)c4c(F)cccc4F)CC3)[nH]c(=O)c2cc1OC returned HCV inhibitor inactive, AmpC inh no detg inactive, Pf growth 48h 10µM, AmpC inh detg inactive, AMA1 RON2 block inactive and Pf growth 96h inconclusive.
Screening COc1ccc(-c2cn3cccnc3n2)cc1NC(=O)Cc1ccccc1 returned AmpC inh detg inactive.
`CCCn1c(SCC(=O)N2CCN(S(=O)(=O)c3ccc(Cl)cc3)CC2)n[nH]c1=O` gave HCV inhibitor inactive, AmpC inh no detg inactive, Pf growth 48h 10µM, AmpC inh detg inconclusive, AMA1 RON2 block inactive and Pf growth 96h inconclusive.
CCOC(=O)c1ccc(NC(=O)CSc2ccc(-c3sc(C)nc3C)nn2)cc1 was read as AmpC inh detg inactive.
`O=C(Nc1ccc2oc(-c3cc(Br)ccc3Cl)nc2c1)c1ccc2ccccc2c1` gave AmpC inh detg inactive.
For CC1CCCC(C)N1c1nnc(NC(=O)Cn2c(=O)oc3ccccc32)s1 (centres undefined) the results were HCV inhibitor inactive, AmpC inh no detg 10µM, Pf growth 48h inactive, AmpC inh detg inactive, AMA1 RON2 block inactive and Pf growth 96h inconclusive.
CCOC(=O)[C@H]1[C@H]2COc3ccc(Br)cc3[C@@H]2N2C(=O)c3cc(OC)c(OC)cc3NC(=O)[C@@]12C was read as HCV inhibitor inconclusive, AmpC inh no detg inactive, Pf growth 48h 9.3µM, AmpC inh detg inconclusive, AMA1 RON2 block inactive and Pf growth 96h inconclusive.
For Cc1ccc(C)c(Cn2c(=O)cc(C)c3c(C)nn(C)c32)c1 the results were AmpC inh detg inactive.
`COc1ccc(-c2csc(Nc3ccccc3)n2)cc1` gave HCV inhibitor 14µM, AmpC inh no detg inactive, Pf growth 48h inactive, AmpC inh detg inactive, AMA1 RON2 block inconclusive and Pf growth 96h inactive.
For COC(=O)c1cc(NC(=O)c2cccs2)ccc1N1CCOCC1 the results were HCV inhibitor inconclusive, AmpC inh no detg inactive, Pf growth 48h inactive, AmpC inh detg inactive, AMA1 RON2 block inactive and Pf growth 96h inconclusive.
O=S(=O)(NCc1cccnc1)c1ccc2c(c1)OCCO2 was read as HCV inhibitor inactive, AmpC inh no detg inactive, Pf growth 48h inactive, AmpC inh detg inactive, AMA1 RON2 block inactive and Pf growth 96h 13µM.
For CCN(C(=O)Cn1ncc2c(=O)oc3ccccc3c21)c1ccccc1F the results were AmpC inh detg inactive.
Screening Cc1c(Cl)cccc1NC(=O)Cn1c(=O)n(Cc2ccco2)c(=O)c2oc3ccccc3c21 returned AmpC inh detg inactive.
For COc1ccc(C2=NN(c3ccccc3)C(=O)/C2=C\c2ccc(O)c(OC)c2)cc1 the results were HCV inhibitor inactive, AmpC inh no detg inactive, Pf growth 48h 13µM, AmpC inh detg inactive, AMA1 RON2 block inactive and Pf growth 96h inconclusive.
CN(C)c1ccc(N=Nc2nc3ccccc3n2C)cc1 was read as HCV inhibitor 10µM, AmpC inh no detg inactive, Pf growth 48h inactive, AmpC inh detg inactive, AMA1 RON2 block 3.98µM and Pf growth 96h inconclusive.
Screening COc1ccccc1NC(=O)C1=C(C)Nc2nc(SCc3ccccc3F)nn2C1c1cccs1 (centres undefined) returned AmpC inh detg inactive.
For O=C(c1ccco1)N1N=C(c2ccco2)CC1c1ccc(Cl)cc1Cl (centres undefined) the results were HCV inhibitor inactive, AmpC inh no detg inactive, Pf growth 48h 8.3µM, AmpC inh detg inactive, AMA1 RON2 block inactive and Pf growth 96h 4.1µM.
`Cc1ccc(-n2c(C)cc(C(=O)COC(=O)C3=NNC(=O)CC3)c2C)cc1` gave HCV inhibitor inactive, AmpC inh no detg inactive, Pf growth 48h inconclusive, AmpC inh detg inactive and AMA1 RON2 block inactive.
For O=S(=O)(CCN1CCOCC1)c1ccc(Oc2ccc(S(=O)(=O)CCN3CCOCC3)cc2)cc1 the results were HCV inhibitor 3.5µM, AmpC inh no detg inactive, Pf growth 48h inactive, AmpC inh detg inactive, AMA1 RON2 block inactive and Pf growth 96h inconclusive.
Screening CCCC1=[N+](CC)CCn2c(C)ccc21 returned HCV inhibitor inactive, AmpC inh no detg inconclusive, Pf growth 48h 4.7µM, AmpC inh detg inactive, AMA1 RON2 block inactive and Pf growth 96h inactive.
For CCN(Cc1ccccc1)C(=O)Cn1c(=O)n(-c2ccc(F)c(Cl)c2)c(=O)c2sc3ccccc3c21 the results were AmpC inh detg inactive.
